Experimental data taken from PubChem BioAssay (Tox21).
Values without a mark were called inactive. Records with an inconclusive call do not appear. Entries that show only a call come without a potency. The source made the active and inactive calls. Unless noted, calls follow the shape of the dose curve; as a rule, active = well fitted curve in the direction sought with a large enough effect in the repeat runs; inconclusive = weak or mixed curves; inactive = no such curve, though single readings can be large; an effect the other way counts as inactive or inconclusive.

Tests used:
[1] = qHTS assay for small molecule agonists of the p53 signaling pathway (AID 651631; calls by dose curve; also: potency is read from the fitted curve at half-maximal effect; nearly all actives have a fitted effect of over 15% in size)
Outline: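 HCT-116 cells carrying a beta-lactamase reporter under p53 response elements were dosed with compound for 16 h at 37 °C. LiveBLAzer B/G FRET substrate was then added for 2 h at room temperature, and fluorescence intensity was read to detect pathway agonism.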

[2] = qHTS assay for small molecule agonists of the p53 signaling pathway - cell viability (AID 651633; calls by dose curve; also: nearly all actives have a fitted effect of over 30% in size; also: potency is read from the fitted curve at half-maximal effect)
Outline: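 Viability counter-read: CellTiter-Glo luminescence (30 min, room temperature) in the same p53RE-bla plates. These plates had been exposed to compounds for 16 h at 37 C.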

[3] = qHTS assay for small molecules that induce genotoxicity in human embryonic kidney cells expressing luciferase-tagged ATAD5 - cell viability (AID 651634; calls by dose curve; also: nearly all actives have a fitted effect of over 25% in size; also: potency is read from the fitted curve at half-maximal effect)
Outline: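 Cells (HEK293T, luciferase-tagged ATAD5) are seeded at 2,000 per well, dosed with compound or DMSO vehicle, and incubated 15.5 hr at 37C and 5% CO2. CellTiter-Fluor is added for 30 min before fluorescence is measured.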

[4] = qHTS assay for small molecule disruptors of the mitochondrial membrane potential (AID 720635); also: potency is read from the fitted curve at half-maximal effect
Outline: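 Mitochondrial membrane potential tracked with Mito-MPS dye, red aggregates (ex 540/em 590 nm) against green monomers (ex 490/em 535 nm). Compound treatment 1 hr at 37C, dye 30 min in HepG2.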

[5] = qHTS assay to test for compound auto fluorescence at 590 nm (red) in HepG2 cells (AID 720674)
Outline: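 Red autofluorescence (Ex/Em 540/590 nm, Rose Bengal sodium equivalents) was measured in HepG2 cells, 2,000 per well in MEM plus 10% FBS, plated overnight at 37 C. Readings were taken 1 hr after adding 23 nL compound or DMSO, at 37 C and 5% CO2.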

[6] = qHTS assay to test for compound auto fluorescence at 535 nm (green) in HepG2 cells (AID 720675)
[7] = qHTS assay to test for compound auto fluorescence at 460 nm (blue) in HEK293 cells (AID 720678)
Outline: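 Intrinsic compound fluorescence is recorded in live HEK293 cultures after overnight incubation at 37C, 5% CO2, using excitation 405 nm and emission 460 nm. Values are referenced to triamterene.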

[8] = qHTS assay to test for compound auto fluorescence at 535 nm (green) in HEK293 cells (AID 720680)
[9] = qHTS assay to test for compound auto fluorescence at 460 nm (blue) in HEK293 cell free culture (AID 720681)
Outline: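 Blue fluorescence (Ex 405/Em 460 nm, triamterene-equivalent) was read immediately after pin transfer of compound or DMSO into medium (DMEM, 10% FBS) without cells.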

[10] = qHTS assay to test for compound auto fluorescence at 535 nm (green) in HEK293 cell free culture (AID 720682)
Outline: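 Green-label autofluorescence (485 nm excitation, 535 nm emission) measured on compound added to cell-free culture medium (DMEM, 10% FBS). Output is expressed relative to fluorescein.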

[11] = qHTS assay to test for compound auto fluorescence at 590 nm (red) in HEK293 cell free culture (AID 720683)
Outline: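 Red-channel autofluorescence of compounds in culture medium (DMEM, 10% FBS), no cells, measured at 540/590 nm. Rose Bengal sodium is the reference fluorophore for equivalence.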

[12] = qHTS assay to test for compound auto fluorescence at 590 nm (red) in HepG2 cell free culture (AID 720684)
Outline: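 No cells present: MEM + 10% FBS only. Compound pinned in, red label read (540/590 nm). Activity = fluorescence equivalent to Rose Bengal sodium.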

[13] = qHTS assay to test for compound auto fluorescence at 535 nm (green) in HepG2 cell free culture (AID 720686)
[14] = qHTS assay to test for compound auto fluorescence at 460 nm (blue) in HepG2 cells (AID 720687)
Outline: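 Blue-channel autofluorescence (Ex/Em 405/460 nm, triamterene-equivalent) was measured after 1 hr compound exposure at 37 C, 5% CO2. Cells were HepG2, plated overnight at 37 C in MEM plus 10% FBS.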

[15] = qHTS assay for small molecules that induce genotoxicity in human embryonic kidney cells expressing luciferase-tagged ATAD5 (AID 651632); also: nearly all actives have a fitted effect of over 15% in size
Outline: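 Cells were seeded at 2,000 per well, dosed with compound, and incubated 16 hr at 37C in 5% CO2. Luciferase activity was then quantified after a 30 min room-temperature incubation with Amplite.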

[16] = qHTS assay for small molecule disruptors of the mitochondrial membrane potential - cell viability (AID 720634; calls by dose curve; also: nearly all actives have a fitted effect of over 20% in size; also: potency is read from the fitted curve at half-maximal effect)
Outline: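 Cytotoxicity was measured by ATP quantitation in HepG2 wells that had first been treated with compound for 1 hr and stained with m-MPI dye; CellTiter-Glo incubation was 30 min at room temperature.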

[17] = qHTS assay to test for compound auto fluorescence at 590 nm (red) in HEK293 cells (AID 720679)
Outline: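 Red autofluorescence, HEK293 cells: 2,000 cells/well; attach 4-5 hr 37C; add 23 nL cpd or DMSO; incubate o/n 37C 5% CO2; read Ex540/Em590; Rose Bengal sodium reference.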

[18] = qHTS assay to test for compound auto fluorescence at 460 nm (blue) in HepG2 cell free culture (AID 720685)
Outline: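 Cell-free plates of MEM plus 10% FBS received 23 nL compound or DMSO vehicle; blue-channel (405/460 nm) intensity scored against triamterene as reference fluorophore.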

[19] = biological target: Glucocorticoid receptor (Homo sapiens) (UniProt P04150); experiment: qHTS assay to identify small molecule agonists of the glucocorticoid receptor (GR) signaling pathway (AID 720691; active = well fitted activation curve with a large enough effect in the signal ratio in the repeat runs, not every such curve was filed as active; the % refers to the signal ratio); conditions: GR-bla HeLa, beta-lactamase reporter ratio, 18 h; activation: at 62.4 µM (top of the series)
Glucocorticoid receptor (Homo sapiens), sequence (P04150 whole entry, looked up): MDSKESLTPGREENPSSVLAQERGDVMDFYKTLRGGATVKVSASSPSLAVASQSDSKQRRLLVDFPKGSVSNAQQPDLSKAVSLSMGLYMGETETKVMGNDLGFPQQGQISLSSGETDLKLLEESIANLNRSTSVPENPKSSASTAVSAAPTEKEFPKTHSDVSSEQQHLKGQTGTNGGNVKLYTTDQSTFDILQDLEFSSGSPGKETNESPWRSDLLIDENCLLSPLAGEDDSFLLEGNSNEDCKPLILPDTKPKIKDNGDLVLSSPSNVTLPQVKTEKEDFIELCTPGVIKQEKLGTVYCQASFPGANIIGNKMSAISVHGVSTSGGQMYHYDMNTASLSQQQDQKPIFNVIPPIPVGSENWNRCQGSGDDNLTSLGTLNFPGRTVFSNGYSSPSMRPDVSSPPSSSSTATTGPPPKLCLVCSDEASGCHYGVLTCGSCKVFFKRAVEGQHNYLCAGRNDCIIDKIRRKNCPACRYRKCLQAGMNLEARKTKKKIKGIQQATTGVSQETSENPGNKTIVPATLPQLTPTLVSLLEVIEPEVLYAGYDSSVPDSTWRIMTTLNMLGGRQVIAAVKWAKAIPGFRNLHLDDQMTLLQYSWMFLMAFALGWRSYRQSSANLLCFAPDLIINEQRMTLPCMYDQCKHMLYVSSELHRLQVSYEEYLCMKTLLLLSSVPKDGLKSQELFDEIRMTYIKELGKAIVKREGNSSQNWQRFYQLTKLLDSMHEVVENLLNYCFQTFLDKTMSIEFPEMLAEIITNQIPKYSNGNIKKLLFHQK
Outline: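 Steps: seed GR-bla HeLa cells, incubate 4 h at 37 C/5% CO2; pin-transfer DMSO-dissolved compounds; incubate 18 h at 37 C; add LiveBLAzer B/G FRET substrate; after 2 h at room temperature, measure fluorescence.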

[20] = biological target: Glucocorticoid receptor (Homo sapiens) (UniProt P04150); experiment: qHTS assay to identify small molecule antagonists of the glucocorticoid receptor (GR) signaling pathway (AID 720692; active = well fitted inhibition curve with a large enough effect in the signal ratio in the repeat runs, not every such curve was filed as active; the % refers to the signal ratio; also: potency is read from the fitted curve at half-maximal effect)
Outline: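 Antagonism was scored as loss of dexamethasone-driven (5 nM final) reporter signal in HeLa cells bearing a glucocorticoid response element–beta-lactamase construct, after 18 h compound exposure at 37 C and 2 h FRET substrate loading.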

Compound | Potency [1] | Potency [2] | Potency [3] | Potency [4] | Potency [5] | Potency [6] | Potency [7] | outcome [8] | Potency [9] | outcome [10] | Potency [11] | Potency [12] | Potency [13] | Potency [14] | Potency [15] | Potency [16] | Potency [17] | Potency [18] | Potency [19] | Potency [20]
[Cl][Bi]([Cl])([c]1ccccc1)([c]1ccccc1)[c]1ccccc1 | 24.2 µM (active) | 21.6 µM (active) | 60.8 µM (active) | 43 µM (active) | inactive | inactive | inactive | inactive | inactive | inactive | inactive | inactive | inactive | inactive | – | – | – | – | – | –
CCCCCCCCOC(=O)c1ccc(O)cc1 | – | inactive | inactive | 17.2 µM (active) | inactive | inactive | inactive | inactive | inactive | inactive | inactive | inactive | inactive | inactive | inactive | 24.3 µM (active) | inactive | inactive | – | –
O=C1C=CC(=O)N1c1ccc(Cc2ccc(N3C(=O)C=CC3=O)cc2)cc1 | 13.7 µM (active) | 10.9 µM (active) | 15.4 µM (active) | 6.86 µM (active) | inactive | inactive | inactive | inactive | inactive | inactive | inactive | inactive | inactive | inactive | – | 7.7 µM (active) | inactive | inactive | – | –
CCCCCCCCCCCCCCCCCC[N+](C)(C)Cc1ccccc1 | – | 24.6 µM (active) | 55 µM (active) | 15.5 µM (active) | inactive | inactive | inactive | inactive | inactive | inactive | inactive | inactive | inactive | inactive | inactive | 69.2 µM (active) | inactive | inactive | – | –
CC1=NC(C)OC1C (stereo not given) | – | inactive | inactive | inactive | inactive | inactive | inactive | inactive | inactive | inactive | inactive | inactive | inactive | inactive | inactive | inactive | inactive | inactive | inactive | 34.7 µM (active)
CC[C@H]1O[C@]2(CC[C@@H]1C)C[C@@H]1C[C@@H](C/C=C(\C)C[C@@H](C)/C=C/C=C3\CO[C@@H]4[C@H](O)C(C)=C[C@@H](C(=O)O1)[C@]34O)O2 | – | 12.1 µM (active) | 54 µM (active) | 21.5 µM (active) | inactive | inactive | inactive | inactive | inactive | inactive | inactive | inactive | inactive | – | inactive | 68 µM (active) | inactive | inactive | – | –
CC1=C(C(=O)OC(C)C)C(c2cccc([N+](=O)[O-])c2)C(C(=O)OC2CN(C(c3ccccc3)c3ccccc3)C2)=C(N)N1 (stereo not given) | – | 7.5 µM (active) | 18.8 µM (active) | 1.19 µM (active) | inactive | inactive | inactive | inactive | inactive | – | inactive | inactive | – | inactive | inactive | 7.5 µM (active) | inactive | inactive | – | –
